# The list is not random: actives were taken first. Their share in the collection is about 4.1%.
# ssDAF12 agonist = S. stercoralis DAF-12 nuclear receptor activators, primary screen, cell-based, luminescence, HEK293, GRIP1 co-expression, lit1-tk-luc | Nuclear hormone receptor DAF-12 (Strongyloides stercoralis) | HEK293 ssDAF-12/GRIP1 lit1-tk-luc reporter; % of 3 µM dafachronic acid response | activation, % at 6.8 µM | hit rate 1% among 370,000;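 active means activation above the mean over all tested compounds plus 3 SD, cut at about 0.9% in these data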;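 further: 0% = DMSO-only wells and 100% = 3 µM delta7-dafachronic acid wells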
# DAX1 inh-1 = DAX1 (NR0B1) inhibitors, primary screen, cell-based, HEK293, Gal4-DAX1, luciferase luminescence. inhibition, % at 6.75 µM. hit rate 0.99% among 340,000. HEK293 Gal4-DAX1 luciferase reporter;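 active means inhibition above the mean over all tested compounds plus 3 SD, cut at about 4.2% in these data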;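 further: 0% = DAX1-transfected cells with DMSO and 100% = empty-vector control cells with DMSO; inhibition shows as a rise in luminescence from relieved DAX1 repression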
# hcDAF12 agonist = H. contortus DAF-12 nuclear receptor activators, primary screen, cell-based, luminescence, HEK293, lit1-tk-luc reporter | HEK293 hcDAF-12 lit1-tk-luc reporter; 0% DMSO, 100% Δ7-dafachronic acid | AID 652067, 2013 | hit rate 1.4% among 370,000 | activation, % at 6.8 µM;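 active means activation above the mean of all tested compounds plus 3 SD, cut at about 5.5% in these data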;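 further: 100% = response to 3 µM Δ7-dafachronic acid high control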
# hgDAF12 agonist = H. glycines DAF-12 receptor agonists, primary screen, cell-based, luminescence, HEK293, GAL4 fusion, UAS-luciferase | activation, % at 6.8 µM | AID 687014, 2013 | hit rate 1.8% among 370,000 | Nuclear hormone receptor DAF-12 (Heterodera glycines), GAL4 fusion | HEK293 GAL4-hgDAF12 UAS-luciferase reporter, agonist luminescence; normalized to butyrate control;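 active means activation above a cutoff set at the mean of all screened compounds plus 3 SD, cut at about 10% in these data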;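 further: 0% = DMSO wells and 100% = sodium butyrate wells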
# DAX1 inh-2 = DAX1 (NR0B1) inhibitors on StAR promoter, primary screen, cell-based, luminescence, SF-1 (NR5A1), full-length DAX-1; inhibition, % at 6.8 µM; HEK293T StAR-luciferase reporter, SF-1/DAX-1 repression relief; hit rate 1.1% among 370,000; AID 652010, 2013;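 active means inhibition above the mean over all tested compounds plus 3 SD, cut at about 3.6% in these data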;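 further: 0% = DAX-1 cells with DMSO and 100% = cells lacking DAX-1 with DMSO; higher inhibition means more luminescence from relief of DAX-1 repression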
# hgDAF12 ag = H. glycines DAF-12 receptor agonists, confirmation, cell-based, luminescence, HEK293, GAL4-LBD fusion; shares compounds with hgDAF12 agonist; HEK293 GAL4-hgDAF12 luciferase reporter, agonist mode; percent of butyrate response; activation, % at 6.8 µM; hit rate 80% among 3,300;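 active means mean activation over triplicate wells above the hit cutoff derived from the earlier primary screen, cut at about 11% in these data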;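 further: 0% = DMSO low control and 100% = 2 mM sodium butyrate high control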
# LXR ag 2 = LXR agonists, Gal4 luciferase reporter, confirmation, counter-screen for hgDAF-12 agonist project, cell-based, luminescence, HEK293, H. glycines campaign | activation, % at 6.8 µM | 3,300 tested, under 10 active | 24 h | shares compounds with hgDAF12 agonist;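 active means mean activation of the triplicate above a set limit carried over from the primary screen, none filed active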
# Target sequence (P55055 whole entry, looked up, the tested form may be a part): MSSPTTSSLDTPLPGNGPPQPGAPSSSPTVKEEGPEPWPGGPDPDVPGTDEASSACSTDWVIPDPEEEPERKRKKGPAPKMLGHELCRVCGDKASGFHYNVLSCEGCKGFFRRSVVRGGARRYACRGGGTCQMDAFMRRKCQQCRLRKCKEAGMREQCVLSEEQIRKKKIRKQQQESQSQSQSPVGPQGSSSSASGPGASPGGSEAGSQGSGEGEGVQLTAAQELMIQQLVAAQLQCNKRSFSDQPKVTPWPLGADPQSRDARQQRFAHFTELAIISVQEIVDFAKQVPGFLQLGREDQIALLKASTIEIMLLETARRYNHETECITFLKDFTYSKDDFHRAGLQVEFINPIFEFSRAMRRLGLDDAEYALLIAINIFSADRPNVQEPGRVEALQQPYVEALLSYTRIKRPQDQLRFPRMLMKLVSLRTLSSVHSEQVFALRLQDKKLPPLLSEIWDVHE
# * marks the source's active call; other numbers are inactive results; . = not tested or not shown; ! = not active in a repeat.
SMILES,ssDAF12 agonist,DAX1 inh-1,hcDAF12 agonist,hgDAF12 agonist,DAX1 inh-2,hgDAF12 ag,LXR ag 2
CCc1ccc(NC(=O)Nc2cccc(OC)c2)cc1,-1,1,0,18*,2,15*,0
C/C=C(\C)C(=O)OC1[C@H](OC(C)=O)C2(CO)C(CC1(C)C)C1=CCC3C4(C)CCC(O[C@@H]5O[C@H](C(=O)O)[C@@H](O[C@@H]6O[C@H](CO)[C@@H](O)[C@H](O)[C@H]6O)[C@H](O)[C@H]5O[C@H]5O[C@H](CO)[C@@H](O)[C@H](O)[C@H]5O)[C@](C)(CO)C4CCC3(C)[C@]1(C)C[C@H]2O (some centres not stated),.,-4,.,.,.,.,.
COc1ccc(NC(=O)c2ccc(C)cc2)cc1,1,-1,4,14*,3.9*,18*,1
COc1ccccc1OC(C)C(=O)Nc1ccc2c(c1)OCCO2 (configuration not stated),-1,0,-2,-1,0,.,.
Cc1ccc(-n2nnnc2SCC(=O)NCC2(N3CCOCC3)CCCCC2)c(C)c1,-2,-2,-4,-6,-3,.,.
S=C(NCC1CCCCC1)OC1CCC12CCC(c1ccccc1)CC2 (configuration not stated),-1,.,3,-2,0,.,.
Nc1ccccc1NC(=O)NC(=O)c1ccccc1,2.0*,4.6*,1,16*,2,16*,0
O=C(c1ccc(Cl)cc1)c1coc2ccc(O)cc12,0,3,3,17*,3,18*,1
O=c1c2ccccc2nc(-c2ccco2)n1Cc1ccccc1,-1,2,3,14*,1,12*,0
CSc1nc2ccc(NC(=O)c3ccco3)cc2s1,-1,2,4,18*,2,11*,1
COc1ccccc1C(=O)N1CCN(C(=O)[C@H]2O[C@@H](n3cnc(C(N)=O)n3)[C@H](O)[C@@H]2O)CC1,0,.,-1,-1,0,.,.
Cc1ccc(Nc2nc(-c3ccccc3)c(CC(=O)O)s2)cc1,0,0,2,14*,2,13*,0
Cc1ccc(-n2c(SCC(=O)c3ccc(O)c(O)c3)nnc2-c2ccccc2)cc1,-1,.,-1,2,-2,.,.
Fc1cccc2sc(Nc3nc4cc5c(cc4s3)OCO5)nc12,1.1*,1,6.3*,16*,3,14*,1
COc1cccc(/C=C/c2ccccn2)c1O,0,3,5,16*,4,14*,1
c1ccc2c(-c3nc4ccccc4[nH]3)cccc2c1,-1,-3,-1,5,-4,.,.
Cc1ccc(-c2nc(Nc3cccc(C)c3)sc2CC(=O)O)cc1,0,1,3,17*,4,5,0
Cc1c(S(=O)(=O)N2CCN(c3ccc(F)cc3)CC2)c(=O)n(C)c(=O)n1C,-1,-1,-1,1,1,.,.
O=C(Cn1ncc(Cl)c(Cl)c1=O)c1ccc(Cl)cc1,0,-1,0,-1,-1,.,.
Cc1nc2cc(NC(=O)c3ccc(Cl)cc3)ccc2n1C,0,0,4,13*,2,16*,1
Cc1ccnc(NC(=O)/C=C/c2cccs2)c1,0,1,5.6*,16*,3,19*,1
Cc1cccc(C)c1NC(=O)CCN1C(=O)C2C3CCC(C3)C2C1=O (configuration not stated),-2,1,-2,2,0,.,.
COc1cccc(C(=O)N[C@@H](Cc2cccnc2)C(=O)N2CCC[C@H]2C(=O)NCc2ccccc2)c1,-1,.,-1,-1,0,.,.
O=C(Nc1ccc2nc3ccccc3nc2c1)c1ccccc1,1,1,4,16*,3,14*,1
COc1ccc(-c2nc(SCc3ccccc3)n(C(=O)c3ccco3)n2)cc1,-1,1,-1,3,0,.,.
SMILES,ssDAF12 agonist,DAX1 inh-1,hcDAF12 agonist,hgDAF12 agonist,DAX1 inh-2,hgDAF12 ag,LXR ag 2
O=S(=O)(c1ccc(C(F)(F)F)cc1)N1CCCc2nc(-c3ccccc3)ccc21,0,.,1,1,-1,.,.
COc1cccc(NC(=O)Nc2ccc(C(C)(C)C)cc2)c1,-1,0,3,18*,1,11*,0
CN(C)C(=O)c1cccc(-c2cccc(-c3nc(C(=O)NCc4ccccc4)cc4c3[C@H](CCO)N(S(=O)C(C)(C)C)C4)c2)c1 (some centres not stated),-1,.,0,-2,-1,.,.
O=C(Nc1cccc2ccccc12)OCc1ccccc1,0,1,3,17*,1,6,0
Cc1cc(NC(=O)C2COc3ccccc3O2)no1 (configuration not stated),-1,2,4,19*,1,5,0
O=C(Nc1ccc(-c2nc3ccccc3o2)cc1)c1ccc2c(c1)OCO2,-1,0,0,-3,0,.,.
CCc1nc2c(OCc3ccc(F)cc3)cccn2c1N(C)C(=O)COc1ccccc1,-2,.,0,-3,-1,.,.
O=C(Nc1nc2c(F)cc(F)cc2s1)C1CC(=O)N(Cc2ccco2)C1 (configuration not stated),-1,0,1,-1,0,.,.
COc1ccccc1NC(=O)Nc1ccc(C(=O)N2CCCCC2)cc1,0,-1,1,14*,2,11*,0
Cn1c(N)c(C(=O)Nc2ccc3ccccc3c2)sc1=S,-1,3,3,15*,2,13*,1
COC(=O)C1CCN(C(=O)c2oc3c(Cl)cc(C)cc3c2C)CC1,0,1,4,14*,2,16*,1
COc1ccc(NC(=O)c2cc3ccccc3cc2O)cc1,0,2,3,15*,1,16*,0
COC(=O)NC1c2ccccc2Oc2ccc(C)cc21 (configuration not stated),-1,-2,-1,-3,0,.,.
Cc1cc(C)cc(C(=O)OCCCN(C)C2CN(Cc3cn(Cc4cccc(F)c4)nn3)S(=O)(=O)C2)c1 (configuration not stated),-2,.,-1,-5,-1,.,.
COc1ccc2c(=O)c3c(=O)n(CCc4ccccc4)c(C)nc3oc2c1,0,.,3,0,0,.,.

# High-throughput results (PubChem BioAssay)
